The nature of assay [1]: NCI Yeast Anticancer Drug Screen. Data for the rad50 strain (AID 155).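 Note: 0% = growth of vehicle-only cultures of the same strain.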 To be noted: S. cerevisiae rad50 strain growth inhibition, hits give high values. A digest of the protocol: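 Growth of the mutant yeast was measured after compound exposure and referenced to vehicle-treated cultures.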
Assay [2] is described as follows: NCI Yeast Anticancer Drug Screen. Data for the mec2-1 strain (AID 157). Particulars: S. cerevisiae mec2-1 strain, hits give high values. A digest of the protocol: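 Cells of the genetically defined mec2-1 yeast strain are incubated with test compound. Inhibition of growth is calculated against vehicle-treated controls.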
The nature of assay [3]: NCI Yeast Anticancer Drug Screen. Data for the sgs1 mgt1 strain (AID 161).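 Note: 0% = growth of cultures given vehicle only.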 Particulars: S. cerevisiae sgs1 mgt1 strain, hits give high values. A digest of the protocol:
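Test agents were incubated with a DNA-repair-mutant yeast strain. Growth was then read and compared against vehicle-treated controls.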

Assay [4] can be described thus: NCI Yeast Anticancer Drug Screen. Data for the cln2 rad14 strain (AID 165).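 Note: 0% = growth equal to vehicle treated cultures.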 To be noted: S. cerevisiae cln2 rad14 strain, hits give high values. A digest of the protocol:
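The screen exposed genetically defined yeast (cln2 rad14) to test compounds and scored growth inhibition relative to vehicle-treated controls.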

The nature of assay [5]: NCI Yeast Anticancer Drug Screen. Data for the bub3 strain (AID 167). Particulars: S. cerevisiae bub3 mutant strain, hits give high values. A digest of the protocol: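 Whole-cell yeast assay. The mutant strain was incubated with compounds, and growth inhibition was determined by comparison with vehicle-treated cells.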
The nature of assay [6]: NCI Yeast Anticancer Drug Screen. Data for the mlh1 rad18 strain (AID 175). Particulars: S. cerevisiae mlh1 rad18 strain growth inhibition, hits give high values. A digest of the protocol:
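Compound-treated yeast growth, normalised to vehicle controls. Strain bears defined DNA repair mutations.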

Setting [7] is: at 5.0 µM (retest, dose inferred, filed as 0.5).
Where [8] appears, read: at 50.0 µM (retest, dose inferred, filed as 5.0).

This is part of a sample that, as a whole, favours compounds with a hit. Of some 79,000 tested, about 15% had one in any assay. A number with no mark means an inactive call. The source made the active and inactive calls. Cut-off read from the data, not from the text of the source: active = growth inhibition above about 70%; inactive = the rest.

Regarding `OC(C1CCC=NN1C(O)(C(F)(F)F)C(F)(F)F)(C(F)(F)F)C(F)(F)F` (stereo not given), the growth inhibition in assay [1] (setting [7]) was 8%; in assay [1] (setting [8]) it was 86% (active); in assay [1] (at 50.0 µM), 89.7% (active); in assay [2] (setting [7]) it was -3%; in assay [2] (setting [8]), 71% (active); in assay [2] (at 50.0 µM), 83.1% (active). For the same compound, the growth inhibition in assay [3] (setting [7]) is -2%; in assay [3] (setting [8]), 69%; in assay [3] (at 50.0 µM), 87.7% (active); in assay [4] (setting [7]) it was 12%; in assay [4] (setting [8]), 58%; in assay [4] (at 50.0 µM) it was 78.8% (active). Besides, the growth inhibition in assay [5] (setting [7]) is -6%; in assay [5] (setting [8]), 78% (active); in assay [5] (at 50.0 µM), 92.5% (active); in assay [6] (setting [7]), 9%; in assay [6] (setting [8]), 87% (active); in assay [6] (at 50.0 µM) it was 94% (active).

On to `CCOC(=O)c1c(N2CCCC2)nsc1Nc1ccc(F)cc1`, for which the growth inhibition in assay [1] (setting [7]) is -3%; in assay [1] (setting [8]), 90% (active); in assay [1] (at 50.0 µM), 91.8% (active); in assay [2] (setting [7]) it was -1%; in assay [2] (setting [8]) it was 93% (active); in assay [2] (at 50.0 µM), 87.2% (active). Besides, the growth inhibition was 13% in assay [3] (setting [7]); 90% (active) in assay [3] (setting [8]); 92% (active) in assay [3] (at 50.0 µM); 2% in assay [4] (setting [7]); 75% (active) in assay [4] (setting [8]); 45% in assay [4] (at 50.0 µM). For the same compound, the growth inhibition in assay [5] (setting [7]) is 1%; in assay [5] (setting [8]) it was 92% (active); in assay [5] (at 50.0 µM), 94.8% (active); in assay [6] (setting [7]) it was -2%; in assay [6] (setting [8]), 88% (active); in assay [6] (at 50.0 µM), 93.5% (active).

As to `Nc1ccccc1C(=O)NCCc1c[nH]c2ccccc12`, the growth inhibition was 1% in assay [1] (setting [7]); 34% in assay [1] (setting [8]); 6.35% in assay [1] (at 50.0 µM); -3% in assay [2] (setting [7]); 6% in assay [2] (setting [8]); 11.8% in assay [2] (at 50.0 µM). The growth inhibition in assay [3] (setting [7]) is 4%; in assay [3] (setting [8]), 40%; in assay [3] (at 50.0 µM), 33.8%; in assay [4] (setting [7]) it was -5%; in assay [4] (setting [8]) it was 27%; in assay [4] (at 50.0 µM), 66.6%. The growth inhibition in assay [5] (setting [7]) is -7%; in assay [5] (setting [8]), 18%; in assay [5] (at 50.0 µM), 48.5%; in assay [6] (setting [7]), 3%; in assay [6] (setting [8]), 38%; in assay [6] (at 50.0 µM), 7%.

On to `Nc1ccc2ccc3cccc4ccc1c2c34`, for which the growth inhibition was 1% in assay [1] (setting [7]); 98% (active) in assay [1] (setting [8]); 90.3% (active) in assay [1] (at 50.0 µM); -37% in assay [2] (setting [7]); 98% (active) in assay [2] (setting [8]); 0.45% in assay [2] (at 50.0 µM). Also, the growth inhibition was 1% in assay [3] (setting [7]); 98% (active) in assay [3] (setting [8]); 48.5% in assay [3] (at 50.0 µM); -1% in assay [4] (setting [7]); 99% (active) in assay [4] (setting [8]); 62.5% in assay [4] (at 50.0 µM). The growth inhibition in assay [5] (setting [7]) is -2%; in assay [5] (setting [8]) it was 98% (active); in assay [5] (at 50.0 µM) it was 23.8%; in assay [6] (setting [7]) it was 1%; in assay [6] (setting [8]), 97% (active); in assay [6] (at 50.0 µM), 88.9% (active).

For `CCc1cccc(C)c1NC(=O)C(=O)CC(=O)c1ccccc1Cl`, the growth inhibition in assay [1] (setting [7]) was 0%; in assay [1] (setting [8]), -1%; in assay [1] (at 50.0 µM), 72% (active); in assay [2] (setting [7]), -1%; in assay [2] (setting [8]) it was 3%; in assay [2] (at 50.0 µM) it was 24.7%. In addition, the growth inhibition is -4% in assay [3] (setting [7]); 0% in assay [3] (setting [8]); 43.8% in assay [3] (at 50.0 µM); -6% in assay [4] (setting [7]); 5% in assay [4] (setting [8]); -12.6% in assay [4] (at 50.0 µM). In addition, the growth inhibition is -2% in assay [5] (setting [7]); -2% in assay [5] (setting [8]); 24.4% in assay [5] (at 50.0 µM); -8% in assay [6] (setting [7]); 0% in assay [6] (setting [8]); 31.1% in assay [6] (at 50.0 µM).

In the case of `N#CC1=C(C#N)Sc2nc3cc(Cl)ccc3nc2S1`, the growth inhibition in assay [1] (setting [7]) is 17%; in assay [1] (setting [8]), 99% (active); in assay [1] (at 50.0 µM), 68.7%; in assay [2] (setting [7]), 24%; in assay [2] (setting [8]), 99% (active); in assay [2] (at 50.0 µM), 91.1% (active). In addition, the growth inhibition was 30% in assay [3] (setting [7]); 98% (active) in assay [3] (setting [8]); 77.9% (active) in assay [3] (at 50.0 µM); 25% in assay [4] (setting [7]); 99% (active) in assay [4] (setting [8]); 20.6% in assay [4] (at 50.0 µM). The growth inhibition is 19% in assay [5] (setting [7]); 98% (active) in assay [5] (setting [8]); 41.9% in assay [5] (at 50.0 µM); 29% in assay [6] (setting [7]); 99% (active) in assay [6] (setting [8]); 94.8% (active) in assay [6] (at 50.0 µM).

In the case of `CC1(CCC(=O)O)c2ccc3ccccc3c2Oc2c1ccc1ccccc21`, the growth inhibition in assay [1] (setting [7]) was 79% (active); in assay [1] (setting [8]), 94% (active); in assay [1] (at 50.0 µM) it was 93.8% (active); in assay [2] (setting [7]) it was 92% (active); in assay [2] (setting [8]), 94% (active); in assay [2] (at 50.0 µM), 96.2% (active). The growth inhibition in assay [3] (setting [7]) is 81% (active); in assay [3] (setting [8]), 94% (active); in assay [3] (at 50.0 µM), 96% (active); in assay [4] (setting [7]), 77% (active); in assay [4] (setting [8]), 95% (active); in assay [4] (at 50.0 µM), 94.9% (active). In addition, the growth inhibition in assay [5] (setting [7]) was 51%; in assay [5] (setting [8]) it was 92% (active); in assay [5] (at 50.0 µM), 95.9% (active); in assay [6] (setting [7]), 84% (active); in assay [6] (setting [8]), 92% (active); in assay [6] (at 50.0 µM), 94.8% (active).

In the case of `COc1ccc2c(c1)nc1cc(Cl)ccc1[n+]2C`, the growth inhibition is 8% in assay [1] (setting [7]); 97% (active) in assay [1] (setting [8]); 82.2% (active) in assay [1] (at 50.0 µM); 2% in assay [2] (setting [7]); 95% (active) in assay [2] (setting [8]); 52.5% in assay [2] (at 50.0 µM). In addition, the growth inhibition was -5% in assay [3] (setting [7]); 97% (active) in assay [3] (setting [8]); 74.1% (active) in assay [3] (at 50.0 µM); 0% in assay [4] (setting [7]); 97% (active) in assay [4] (setting [8]); 64.4% in assay [4] (at 50.0 µM). Further, the growth inhibition in assay [5] (setting [7]) was 9%; in assay [5] (setting [8]) it was 93% (active); in assay [5] (at 50.0 µM), 86.3% (active); in assay [6] (setting [7]), 5%; in assay [6] (setting [8]), 97% (active); in assay [6] (at 50.0 µM), 85.3% (active).

As for `CN(C)CC[N+](C)(C)Cc1ccc(C[N+](C)(C)CC[N+](C)(C)Cc2ccc(CCl)cc2)cc1`, the growth inhibition in assay [1] (setting [7]) was 0%; in assay [1] (setting [8]), 0%; in assay [1] (at 50.0 µM) it was 99% (active); in assay [2] (setting [7]), -39%; in assay [2] (setting [8]), -1%; in assay [2] (at 50.0 µM) it was 98% (active). Moreover, the growth inhibition in assay [3] (setting [7]) is -1%; in assay [3] (setting [8]), 2%; in assay [3] (at 50.0 µM) it was 97.9% (active); in assay [4] (setting [7]), 1%; in assay [4] (setting [8]), 2%; in assay [4] (at 50.0 µM) it was 96% (active). For the same compound, the growth inhibition was -6% in assay [5] (setting [7]); 2% in assay [5] (setting [8]); 97.8% (active) in assay [5] (at 50.0 µM); -1% in assay [6] (setting [7]); -1% in assay [6] (setting [8]); 98.7% (active) in assay [6] (at 50.0 µM).

`CCCCC1(C(O)CC)Sc2ccccc2N1C` (stereo not given): the growth inhibition in assay [1] (setting [7]) was -7%; in assay [1] (setting [8]) it was 24%; in assay [1] (at 50.0 µM), 31.8%; in assay [2] (setting [7]), 2%; in assay [2] (setting [8]), 82% (active); in assay [2] (at 50.0 µM), 41.5%. Also, the growth inhibition in assay [3] (setting [7]) was -2%; in assay [3] (setting [8]), 83% (active); in assay [3] (at 50.0 µM), 50.6%; in assay [4] (setting [7]), 1%; in assay [4] (setting [8]), 36%; in assay [4] (at 50.0 µM), 65.9%. For the same compound, the growth inhibition in assay [5] (setting [7]) is -14%; in assay [5] (setting [8]), 67%; in assay [5] (at 50.0 µM), 61.6%; in assay [6] (setting [7]) it was -12%; in assay [6] (setting [8]), 90% (active); in assay [6] (at 50.0 µM), 56%.
